High-throughput results deposited in PubChem BioAssay by National Center for Advancing Translational Sciences (NCATS).
Hits are enriched below; roughly 1.1% of the tested compounds scored in any of these assays.
PI4K2A block: blocks human PI4K2A kinase activity | Q9BTU6 | activity change, negative = inhibition, % at 76.9 µM | purified PI4K2A, ADP-Glo luminescence, 1 h; stronger effect = lower value | hit rate 0.13% among 420,000; in the data active = activity change below about -50%; inconclusive = mostly about -30% to -49%;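 also: -100% = wells without enzyme as full effect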
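Compounds are screened against recombinant PI4K2A using PI as substrate and ATP, the latter dispensed at 300 microM. Reactions run one hour at ambient temperature before ADP-Glo detection; full inhibition defined by wells lacking enzyme.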
rTrxR1 inhibitor: rat TrxR1 inhibition. recombinant rTrxR1, NADPH fluorescence consumption, selenite substrate. Potency, µM (highest dose often 114 µM), without a hit: at the top dose activity change, negative = inhibition, hits mostly inhibitors. hit rate 1% among 390,000. AID 588453; also: potency is read from the fitted curve at half-maximal effect; nearly all actives have a fitted effect of over 65% in size
Target sequence (O89049 whole entry, looked up): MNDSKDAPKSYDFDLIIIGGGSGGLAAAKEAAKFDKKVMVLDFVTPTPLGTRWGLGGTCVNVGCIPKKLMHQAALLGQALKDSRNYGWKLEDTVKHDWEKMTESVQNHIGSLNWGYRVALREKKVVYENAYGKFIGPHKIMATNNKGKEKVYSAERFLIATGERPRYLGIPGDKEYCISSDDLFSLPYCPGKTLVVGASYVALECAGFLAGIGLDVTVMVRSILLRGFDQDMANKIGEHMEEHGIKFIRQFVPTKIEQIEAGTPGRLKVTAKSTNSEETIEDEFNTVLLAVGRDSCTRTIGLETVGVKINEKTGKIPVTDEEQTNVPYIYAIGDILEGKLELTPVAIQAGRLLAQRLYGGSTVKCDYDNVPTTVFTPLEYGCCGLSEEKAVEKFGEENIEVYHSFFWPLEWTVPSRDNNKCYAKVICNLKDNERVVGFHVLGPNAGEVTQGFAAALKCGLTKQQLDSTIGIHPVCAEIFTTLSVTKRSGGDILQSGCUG
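Rat TrxR1 (90 nM in the dispensed reagent) was pre-reduced with 400 uM NADPH for 5 min at room temperature, then incubated with compound for 15 min. After 400 uM selenite was added, NADPH fluorescence (Ex 340/Em 450 nm) was followed for 8 min.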
GALK inh: blocks human galactokinase activity | P51570 | Purified GALK, Kinase-Glo residual ATP luminescence | Potency, µM (top dose mostly 57.5 µM), for the others: at the top dose activity change, negative = inhibition, usual class: inhibitors | hit rate 0.007% among 270,000; also: potency is read from the fitted curve at half-maximal effect
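ATP-depletion format; final 35 uM ATP, 100 uM D-galactose, 5 nM enzyme; pH 8.0 HEPES/Mg2+ buffer; 60 min RT; luminescence read 10 min after detection reagent.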
TrxR1 substrate: rat thioredoxin reductase 1 substrate activity; Potency, µM (titrated, usually from 114 µM), for inactives: at the top dose activity change, negative = substrate turnover; purified TrxR1 substrate turnover, NADPH consumption readout; hit rate 0.01% among 390,000; also: potency is read from the fitted curve at half-maximal effect; nearly all actives have a fitted effect of over 50% in size
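Rat TrxR1, dispensed at 90 nM, was prereduced with 400 uM NADPH (final) for 5 min at ~22 deg C, then incubated with compound 15 min before 400 uM selenite. A first-read NADPH fluorescence drop versus no-compound background flagged substrates.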
* marks the source's active call; other numbers are inactive results; ? = inconclusive; / = not tested or not shown; [ ] = another dose, or the depositor's remark. Unless noted, calls follow the shape of the dose curve; as a rule, active = well fitted curve in the direction sought with a large enough effect; inconclusive = small, poorly fitted or top-dose-only effect, or another doubt; inactive = no such curve, though single readings can be large; an effect the other way counts as inactive or inconclusive. Unless noted, % is scaled to controls: 0 for no effect and ±100 for the full control effect.

SMILES	PI4K2A block	rTrxR1 inhibitor	GALK inh	TrxR1 substrate
CCCc1cc(=O)oc2c(CN3CCN(C)CC3)c(O)ccc12	2	79µM*	4%	869%
Cc1ccc(-c2nnc(-c3ccccc3)c(-c3ccccc3)n2)cc1	0	12%	/	2%
COc1ccc(N2CC(NC(=O)c3ccco3)CC2=O)cc1OC (stereo not given)	3	21%[57.1 µM]	/	2%[57.1 µM]
Cc1ccc(S(=O)(=O)c2ccc([N+](=O)[O-])cn2)cc1	18	0.45µM*	1%	-8%
CCCNC(=O)c1ccc2nc(-c3ccccc3)c(-c3ccccc3)nc2c1	7	?	-4%	9%[11.4 µM]
O=C(NC1CC(=O)N(c2ccc(F)cc2)C1)c1cc2ccccc2o1 (stereo not given)	-7	-4%[57.1 µM]	/	0%[57.1 µM]
c1ccc(OCCn2c(-c3ccco3)nc3ccccc32)cc1	-1	14µM*	-1%	13%
COc1cccc(C(C2=C(O)CC(C)(C)CC2=O)C2C(=O)CC(C)(C)CC2=O)c1 (stereo not given)	-6	45µM*	0%	-7%
COC(=O)c1cc2sc(C)cc2n1Cc1cccc(OC)c1	3	11%	/	0%
COc1cc(OC)nc(O[C@H](C(=O)O)C(OC)(c2ccccc2)c2ccccc2)n1	1	/	/	/
CS(=O)(=O)N1CCN(/[N+]([O-])=N/Oc2ccc([N+](=O)[O-])cc2[N+](=O)[O-])CC1 (tested in a mixture with another compound)	/	11µM*	/	5%
Nc1sc2c(c1C(=O)c1ccccc1)CCCC2	1	?	-2%	-9%
COc1ccc(C2COc3cc(O)ccc3C2)c(OC)c1O (stereo not given)	-2	14%	/	8%
COC(=O)Cc1nnc(SCC(=O)Nc2ccccc2)c2ccccc12	-5	50µM*	6%	-6%
NS(=O)(=O)c1ccc(NC(=S)NC(=O)c2cccs2)cc1	2	11µM*	-2%	-1%
O=C1CC(=O)N(CCc2ccccc2)C(=O)N1CCc1ccccc1	-65*	?	-1%	1%
O=C(/C=C/c1ccccc1)CCN1CCOCC1	11	0.56µM*	/	1%
Cc1ccc(Nc2nc3ccccc3nc2Nc2c(C)n(C)n(-c3ccccc3)c2=O)cc1	8	?	/	-9%
CCCN(CC(=O)Nc1ccccc1C)C(=O)c1ccc(-c2ccc([N+](=O)[O-])cc2)o1	0	3.5µM*	/	-3%
O=C(NCc1ccccc1F)c1sc2ncccc2c1-n1cccc1	7	20%[57.1 µM]	/	0%[57.1 µM]
COc1cccc(CSc2nc(-c3ccccc3F)nc3c2Cc2c(CO)cnc(C)c2O3)c1	2	?	/	7%
Cc1c(C(=O)NCc2ccc(F)cc2)sc(=O)n1Cc1ccc(C(=O)c2ccccc2)cc1	3	/	/	/
CS(=O)(=O)N1CCN(/[N+]([O-])=N/Oc2ccc([N+](=O)[O-])cc2[N+](=O)[O-])CC1	/	8.9µM*	/	-3%
CN1C/C(=C/c2cccnc2)C(=O)/C(=C/c2cccnc2)C1	-12	10µM*	-2%	-11%
O=c1[nH]c2cc3c(cc2cc1CN(Cc1cccnc1)Cc1nnnn1Cc1ccco1)OCCO3	-26	11µM*	-2%	56%
SMILES	PI4K2A block	rTrxR1 inhibitor	GALK inh	TrxR1 substrate
COc1ccc(C)cc1NC(=O)c1noc2c1CSc1ccccc1-2	1	14%	/	8%
COc1ccc(N2C3=C(CC4=C2CCCC4=O)C(=O)CCC3)cc1	-56*	?	-3%	24%
Cc1cnc(NC(=O)/C=C/c2ccc(Br)o2)s1	1	-9%	-2%	8%
CCCc1cc(=O)oc2cc(OC(=O)CN3C(=O)NC4(CCCC4)C3=O)ccc12	9	79µM*	/	396%
COc1ccc(C)cc1N(C)C(=O)c1sc2nc3n(c(=O)c2c1C)CCCCC3	-1	79µM*	/	-4%
C/C(=C1\CCOC(=O)S1)N(C=O)Cc1cnc(C)nc1N	-1	/	/	/
O=C(CN1CCCCCC1)Nc1ccccc1F	4	5%[57.1 µM]	0%	8%[57.1 µM]
O=C(NC1CCCCC1)C(c1cccnc1)N(C(=O)CCl)c1ccc(F)cc1 (stereo not given)	13	14µM*	0%	13%
CCCCN(CCC(=O)O)c1ccc(/C=C/c2ccnc3ccccc23)cc1	/	-1%	/	1%
